# Reference: publication PMC6925144, “A prospective compound screening contest identified broader inhibitors for Sirtuin 1” (Scientific Reports, 2019)
# Whole data set: some 3,200 compounds, median “TSA(without NAD+) / Primary screening (TSA) / delta Tm (K)” near -0.07, cut for the highest 2% near 0.37. For the sample, the highest values were picked, then their nearest neighbours and some compounds at random.
# Target: NAD-dependent deacetylase Sirtuin 1 (human, UniProt Q96EB6)
# Experiment: primary screen, delta tm
# Parameters: single well (n = 1)
# Conditions: 10 µM
# Method: A total of 3,192 compounds extracted from the proposed lists were first screened by thermal shift assay (TSA), which determined a melting temperature shift (ΔTm) of Sirtuin 1 upon the addition of a test compound at a concentration of 10 µM (n = 1) with primary hit criteria of ΔTm > 0.45 K or ΔTm < −1.5 K. Primary hits (48 compounds) were retested in the same assay at three concentrations (5, 10, 20 µM, n = 4) for hit confirmation and for dose-dependency check. Secondary hits (41 compounds) were checked their selectivity for Sirtuin 1 based on counterscreening on unrelated protein targets (bovine carbonic anhydrase (CA) and recombinant SH2 domain of hABL1 kinase (ABL1)) at three different concentrations (5, 10, 20 µM, n = 4), which yielded 38 hit compounds, hereafter referred to as TSA hits. The TSA screening above was conducted in the absence of NAD+.
# Sequence of NAD-dependent deacetylase Sirtuin 1 (Q96EB6 2-747 limits assumed): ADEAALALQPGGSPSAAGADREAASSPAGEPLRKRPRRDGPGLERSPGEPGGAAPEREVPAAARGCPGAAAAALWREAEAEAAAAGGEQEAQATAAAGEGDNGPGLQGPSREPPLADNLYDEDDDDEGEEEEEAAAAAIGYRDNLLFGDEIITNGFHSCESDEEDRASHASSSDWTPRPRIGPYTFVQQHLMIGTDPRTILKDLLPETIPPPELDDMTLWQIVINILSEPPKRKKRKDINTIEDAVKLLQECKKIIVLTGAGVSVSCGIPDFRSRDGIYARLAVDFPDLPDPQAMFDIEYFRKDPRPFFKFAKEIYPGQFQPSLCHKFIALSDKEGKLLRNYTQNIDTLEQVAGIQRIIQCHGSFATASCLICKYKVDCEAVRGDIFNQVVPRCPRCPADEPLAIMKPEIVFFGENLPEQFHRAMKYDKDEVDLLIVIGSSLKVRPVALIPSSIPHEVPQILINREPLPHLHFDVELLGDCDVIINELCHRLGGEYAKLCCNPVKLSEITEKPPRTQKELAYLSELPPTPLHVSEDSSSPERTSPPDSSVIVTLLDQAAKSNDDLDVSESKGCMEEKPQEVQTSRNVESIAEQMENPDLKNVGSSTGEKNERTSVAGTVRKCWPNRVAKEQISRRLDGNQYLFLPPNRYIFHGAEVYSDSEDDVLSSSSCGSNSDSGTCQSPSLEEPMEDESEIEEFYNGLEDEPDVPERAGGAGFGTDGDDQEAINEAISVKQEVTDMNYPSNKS
row,Structure (SMILES),TSA(without NAD+) / Primary screening (TSA) / delta Tm (K)
1,CC(NC(=O)COC(=O)c1ccc2c(c1)S(=O)(=O)c1ccccc1C2=O)C12CC3CC(CC(C3)C1)C2 (centres unmarked),0.17
2,c1ccc(-c2[nH]c3c(ccc4ccccc43)c2-c2ccccc2)cc1,0.52
3,O=C(CCc1c[nH]c2ccccc12)NCCc1ccco1,-0.05
4,COc1cccc(C2C(C(=O)c3ccc(Cl)cc3)=C(O)C(=O)N2CCCN2CCOCC2)c1 (centres unmarked),-0.12
5,Cc1cc(C)c(NC(=O)CN(C)C(=O)CNC(=O)C(C)(C)C)c(C)c1,0.02
6,COc1ccc(NC(=O)c2ccc(NC(=O)c3cnoc3C)cc2)cc1OCc1cccnc1,-0.18
7,Cc1cc(S(=O)(=O)NCc2ccc(C(N)=O)cc2)sc1Cl,-0.11
8,O=S1(=O)CCC(N2CCN(c3ncnc4c3oc3ccccc34)CC2)C1 (centres unmarked),-0.11
9,Cc1sc(NC(=O)C2CCN(c3ncc(C(F)(F)F)cc3Cl)CC2)c(C(N)=O)c1C,0.28
10,CN(c1cccc(Cl)c1)S(=O)(=O)c1cccc(C(=O)Nc2ncc(C(N)=O)s2)c1,0.37
11,NC(=O)c1cccc(NC(=O)c2cc3c(s2)-c2ccccc2CC3)c1,1.03
12,O=C1NC(=S)NC(=O)C1=Cc1cn(-c2ccccc2)nc1-c1cc2ccccc2o1,0.36
13,CC(=O)Nc1ccc(NC(=O)c2cccc(C(N)=O)c2)cc1C,-0.07
14,CC(NC(=O)COC(=O)CNC(=O)c1ccc(-c2ccccc2)cc1)C12CC3CC(CC(C3)C1)C2 (centres unmarked),0.06
15,O=C(OCc1cccc2ccccc12)C1CCCCN1c1ncccn1 (centres unmarked),-0.13
16,NC(=O)C1CCN(c2nc(-c3cccs3)nc3sc4c(c23)CCCC4)CC1,2.58

row,Structure (SMILES),TSA(without NAD+) / Primary screening (TSA) / delta Tm (K)
1,Cc1nc(N2CCN(c3cccc(C(F)(F)F)c3)CC2)c2c3c(sc2n1)CCC3,0.16
2,O=C(Nc1cccc(S(=O)(=O)N2CCOCC2)c1)c1cn(-c2ccccc2)nc1-c1ccc(Cl)cc1,0.58
3,NC(=O)c1ccc(OCC(=O)NC(=O)NCc2cccs2)cc1,0.03
4,NC(=S)c1ccc(C(=O)NCc2ccnc(OCC(F)(F)F)c2)cc1,-0.18
5,Cc1ccc(N(C)S(=O)(=O)c2cccc(C(=O)Nc3cccc(C#N)c3)c2)cc1,0.43
6,COc1cc(/C=N/NC(=O)c2cc3c(s2)CCCC3)ccc1OS(=O)(=O)c1cc(C)ccc1C,0.32
7,CCCOCC(=O)O,-0.13
8,CC(OC(=O)c1cccc(S(=O)(=O)NCc2ccccc2)c1)C(=O)NC12CC3CC(CC(C3)C1)C2 (centres unmarked),-0.03
9,COc1ccc(NC(=S)NN)cc1OC,0.37
10,CN(c1ccccc1)S(=O)(=O)c1cccc(C(=O)NCCc2c[nH]c3ccccc23)c1,0.16
11,O=C(COC(=O)c1ccc(CNS(=O)(=O)c2ccc(F)c(Cl)c2)cc1)c1ccccc1,-0.03
12,O=C1CCCN1C(=O)Cn1cnc2cc(Cl)ccc2c1=O,-0.11
13,Cn1c2ccccc2c2cc(S(=O)(=O)NCc3cccc(NC(=O)C4CC4)c3)ccc21,-0.03
14,O=C1/C(=C/c2ccc(Br)cc2F)Cc2c(O)cccc21,-0.03
15,Nc1nc(-c2c(-c3ccccc3)[nH]c3ccccc23)cs1,0.09
16,Cc1cc(F)ccc1N1CCCC(Nc2ccc3nnnn3n2)C1 (centres unmarked),0.63
